Measurements: PubChem BioAssay (NCI)
The panel holds about 79,000 compounds, 15% with a hit somewhere; the sample as a whole holds those more often. A number with no mark means an inactive call. The source made the active and inactive calls. Rule as the data show it: active = growth inhibition above about 70%; inactive = the rest. Where a SMILES comes first, the peptide text is derived from it. Bridges are numbered along the chain shown (N, C = ends). [ ]: non-standard residue; d: D form. NMeV = CN[CH](C(=O)O)C(C)C; Sar = CNCC(=O)O

What was measured:
[1] = NCI Yeast Anticancer Drug Screen. Data for the rad50 strain (AID 155);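 also: 0% = growth of vehicle-only cultures of the same strain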; conditions: S. cerevisiae rad50 strain growth inhibition, active compounds read high
Procedure, shortened: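 Relative growth inhibition (compound vs vehicle) was measured in yeast with a defined repair-gene alteration.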

[2] = NCI Yeast Anticancer Drug Screen. Data for the mec2-1 strain (AID 157); conditions: S. cerevisiae mec2-1 strain, active compounds read high
Procedure, shortened: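 Cells of the genetically defined mec2-1 yeast strain are incubated with test compound. Inhibition of growth is calculated against vehicle-treated controls.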

[3] = NCI Yeast Anticancer Drug Screen. Data for the sgs1 mgt1 strain (AID 161);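 also: 0% = growth of cultures given vehicle only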; conditions: S. cerevisiae sgs1 mgt1 strain, active compounds read high
Procedure, shortened: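 Test agents were incubated with a DNA-repair-mutant yeast strain. Growth was then read and compared against vehicle-treated controls.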

[4] = NCI Yeast Anticancer Drug Screen. Data for the cln2 rad14 strain (AID 165);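 also: 0% = growth equal to vehicle treated cultures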; conditions: S. cerevisiae cln2 rad14 strain, active compounds read high
Procedure, shortened: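 The screen exposed genetically defined yeast (cln2 rad14) to test compounds and scored growth inhibition relative to vehicle-treated controls.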

[5] = NCI Yeast Anticancer Drug Screen. Data for the bub3 strain (AID 167); conditions: S. cerevisiae bub3 mutant strain, active compounds read high
Procedure, shortened: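 Screening used yeast with an engineered genetic alteration affecting cell cycle control. Compound-exposed cultures were compared with vehicle cultures, and reduced growth was taken as inhibition.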

[6] = NCI Yeast Anticancer Drug Screen. Data for the mlh1 rad18 strain (AID 175); conditions: S. cerevisiae mlh1 rad18 strain growth inhibition, active compounds read high
Procedure, shortened: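 Compound-treated yeast growth, normalised to vehicle controls. Strain bears defined DNA repair mutations.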

[7] = at 5.0 µM (retest, dose inferred, filed as 0.5)
[8] = at 50.0 µM (retest, dose inferred, filed as 5.0)

| Compound | growth inhibition [1, 7] | growth inhibition [1, 8] | growth inhibition ([1]; at 50.0 µM) | growth inhibition [2, 7] | growth inhibition [2, 8] | growth inhibition ([2]; at 50.0 µM) | growth inhibition [3, 7] | growth inhibition [3, 8] | growth inhibition ([3]; at 50.0 µM) | growth inhibition [4, 7] | growth inhibition [4, 8] | growth inhibition ([4]; at 50.0 µM) | growth inhibition [5, 7] | growth inhibition [5, 8] | growth inhibition ([5]; at 50.0 µM) | growth inhibition [6, 7] | growth inhibition [6, 8] | growth inhibition ([6]; at 50.0 µM) |
| --- | --- | --- | --- | --- | --- | --- | --- | --- | --- | --- | --- | --- | --- | --- | --- | --- | --- | --- |
| CC(C)C1NC(=O)C(N)C(C)OC(=O)C(C(C)C)N(C)C(=O)CN(C)C(=O)C2CCCN2C1=O (stereo unspecified) (tested in a mixture with another compound) (H-TVP[Sar][NMeV]; ester 1-C; configuration not given here) | 21% | 94% (active) | 89.1% (active) | 10% | 97% (active) | 92.2% (active) | 18% | 91% (active) | 90.3% (active) | 39% | 95% (active) | 87.5% (active) | 16% | 96% (active) | 90.8% (active) | 11% | 95% (active) | 90.2% (active) |
| COc1cccc(OC)c1C(=O)/C=C/c1ccccc1 | -3% | 62% | 66.7% | -1% | 66% | 45% | 1% | 62% | 69.9% | -7% | 47% | 55.4% | -5% | 70% (active) | 50.9% | 1% | 71% (active) | 79.1% (active) |
| Clc1cc(Cl)c(OCCOCCI)c(Cl)c1 | 0% | 13% | 28.1% | 2% | 12% | 9.15% | 1% | 11% | 16.1% | 1% | -25% | 14.4% | 10% | 42% | 48% | -3% | 5% | 34% |
| CSc1ccc(/C=C2/C[N+](C)(C)C/C(=C/c3ccc(SC)cc3)C2=O)cc1 | 41% | 41% | 90.6% (active) | 22% | 22% | 90.7% (active) | 34% | 34% | 87.3% (active) | 20% | 20% | 86.5% (active) | 6% | 6% | 90.2% (active) | 32% | 32% | 86.7% (active) |
| CCOCCOc1ccc(OCCOCC)cc1 | -8% | -13% | -1.9% | -8% | -13% | -1.7% | -66% | -9% | -7% | -4% | -10% | 37.3% | -8% | -4% | -2.95% | 13% | -15% | 0.4% |
| NS(=O)(=O)c1ccc(NC(=S)/N=C/c2c(O)c3ccccc3[nH]c2=O)cc1 | 20% | 55% | 22.4% | 17% | 26% | -0.65% | -29% | 0% | 25.4% | 3% | 7% | -4.25% | -10% | -8% | -11.8% | 21% | 30% | 27.4% |
| O/N=C(/CCc1ccccc1)c1ccccc1 | 7% | 84% (active) | 97.1% (active) | 2% | 70% (active) | 97% (active) | 5% | 76% (active) | 97.2% (active) | -2% | 56% | 93.2% (active) | -2% | 71% (active) | 95.7% (active) | 2% | 71% (active) | 97.2% (active) |
| Nc1nc(-c2ccccn2)cc2cc(Cl)ccc12 | 93% (active) | 99% (active) | 3.15% | 92% (active) | 100% (active) | -5.45% | 95% (active) | 99% (active) | 7.55% | 88% (active) | 98% (active) | -1.4% | 92% (active) | 99% (active) | 8.05% | 94% (active) | 98% (active) | 13.9% |
| Cc1cc(O)c(/C=N/c2nc(-c3cccc([N+](=O)[O-])c3)cs2)c(=O)o1 | 40% | 99% (active) | 37.9% | 42% | 100% (active) | 30% | 52% | 100% (active) | 51.2% | 22% | 99% (active) | 31% | 51% | 100% (active) | 37.7% | 54% | 99% (active) | 63.6% |
| CCCCCCCCCCCCCCCCOC(=O)C[n+]1cccc(C(N)=O)c1 | 2% | 50% | 89.8% (active) | 8% | 85% (active) | 94.4% (active) | 27% | 92% (active) | 97.2% (active) | -5% | 22% | 36% | -1% | 79% (active) | 73% (active) | 42% | 82% (active) | 92.3% (active) |
| Cc1cc(Cl)c2cc(Cc3ccc(Br)cc3)ccc2n1 | -3% | 10% | 16.5% | -10% | 20% | 36% | 11% | 37% | 43.9% | 1% | -1% | 50.6% | 4% | 12% | 37.6% | 15% | 15% | 55.9% |
| O=C1OCC2=C1C(c1ccc(Cl)cc1)c1cc3c(cc1O2)OCO3 (stereo unspecified) | 8% | 10% | -23.4% | 9% | 8% | -20.4% | 4% | 16% | -5.5% | 2% | 18% | 19.4% | 17% | 21% | 6.15% | 17% | 7% | -15.8% |
| Clc1c(Cl)c(Cl)c(SC2C3CC4C(C3)C42)c(Cl)c1Cl (stereo unspecified) | 31% | 98% (active) | 98.3% (active) | 23% | 99% (active) | 98.8% (active) | 27% | 97% (active) | 98.8% (active) | 12% | 97% (active) | 97.9% (active) | 7% | 91% (active) | 98% (active) | 21% | 97% (active) | 98.4% (active) |
| CCSC(=O)/C=C1\CN(C(=O)OC(C)(C)C)C1C(=O)OC(C)(C)C (stereo unspecified) | -23% | -7% | 30.1% | -40% | -9% | 26.9% | -44% | -2% | 56% | -35% | 14% | 72.9% (active) | -57% | 10% | 58.5% | -15% | 12% | 70% (active) |
| Cn1c2c(c3nc(N)nc(N)c3c1=O)CCc1ccccc1-2 | 6% | 21% | 72.8% (active) | 0% | 31% | 26.3% | 8% | 39% | 69.5% | -2% | 37% | 42.8% | -1% | 39% | 68.5% | 0% | 36% | 44.4% |
| CNC(=O)OCc1c(COC(=O)NC)c(-c2ccc(OC)cc2)n2c1CCC2 | 28% | 33% | 28.4% | 19% | 21% | 74.9% (active) | 44% | 68% | 70.9% (active) | 38% | 43% | 73.7% (active) | 50% | 46% | 48.4% | 23% | 32% | 92.6% (active) |
| O=C(O)C(=O)Cc1ccccc1[N+](=O)[O-] | -3% | 36% | 75.4% (active) | 1% | 1% | 4.9% | -3% | 28% | 68.3% | 1% | 3% | -18.6% | -10% | 10% | 20.5% | -2% | 24% | 68.2% |
